Measurements: ChEMBL document CHEMBL3988442, “University of Dundee, Small-Polar-MMV Screening Library” (2021)
Hit rate of the full screen: of about 48,000 compounds, about 13,000 (27%) showed an effect of 50% or more. Some of the results follow.

Test system: Wolbachia pipientis
Assay: Anti-Wolbachia Cell-Based Screen
Assay type: functional
Parameters: scale not given: in the data most compounds retested in dose-response had high values
Conditions: 5 µM

| Structure (SMILES) | Percent Effect [%] |
| --- | --- |
| Cc1n[nH]c(-c2ccc(NC(=O)C(C)(C)N3CCN(C)CC3)cc2)n1 | -11.99 |
| COCC(=O)Nc1ccc(-c2noc([C@@H]3CCCN3)n2)cn1 | 10.12 |
| CSCc1noc(C2CCC(=O)N(CCc3ccccc3)C2)n1 (centres undefined) | -4.988 |
| NC(=O)CCC(=O)N1CCc2[nH]nc(-c3ccc4c(c3)OCO4)c2C1 | -2.811 |
| Cc1ncc(CNC(=O)CCc2cccs2)c(C2CCCN2C)n1 (centres undefined) | 135.8 |
| CN(C)C1(CNC(=O)C2CCCN2Cc2ccc(F)cc2)CCOCC1 (centres undefined) | -14.73 |
| c1cc(CN2CCC(CCn3cccn3)CC2)cc(Cn2cccn2)c1 | -8.775 |
| CC(C)(C)CNC(=O)CNC(=O)C1CC1 | -0.05069 |
| O=C(Cc1ccc(F)cc1)NCCNc1cc(N2CCCC2)cnn1 | 105.1 |
| COCCN1CC[C@H]2CN(c3cc(OC)ncn3)C[C@@H]2C1=O.O=C(O)C(F)(F)F | -11.01 |
| Cc1noc(C)c1-c1cnc(CC2CCN(C(=O)c3cc[nH]n3)C2)cn1 (centres undefined) | -12.99 |
| COC(=O)c1cccc(CNC(=O)CC(F)(F)F)c1 | -8.665 |
| O=C(Cc1ccc2c(c1)CCO2)N1CCN(c2cnccn2)CC1 | -10.75 |
| N#CCCN(CCC#N)C(=O)c1ccc(OCC2CC2)cc1 | 8.167 |
| Cn1cc(-c2noc(C3(C)CCOCC3)n2)cn1 | -4.622 |
| COc1cc(N2C[C@H]3CN(CCN4CCCC4)C(=O)[C@H]3C2)ncn1 | -15.15 |
| CCn1nc(C)c2c1cnn2CC(=O)Nc1ccc(OC)cc1C | 97.13 |
| O=C(CN1C(=O)CCC1=O)NCc1cc(C2CC2)n(C2CCCC2)n1 | -8.442 |
| Cc1cn2c(=O)c(-c3ccnc(N4CCC[C@@H]4CO)n3)cnc2s1 | 87.72 |
| O=C(O)C(F)(F)F.O=C(c1ccoc1)N1CCC2(CCC(=O)N2Cc2ccncc2)CC1 | 2.988 |
| CCN1CCC(NC(=O)CN2CCCCC2Cn2cc(C)cn2)CC1 (centres undefined) | 7.683 |
| CN(Cc1ccco1)C1CCC12CCN(C(=O)c1ccnnc1)CC2.O=C(O)C(F)(F)F (centres undefined) | -20.01 |
| CCOc1ccc(N(C)Cc2nnc(C3CC3)o2)cc1 | -1.111 |
| CSCc1noc(CN2CCC3(CC2)CC(=O)N(CC(C)C)C3)n1 | 6.142 |
| Cc1ccccc1C(=O)N1C[C@@H]2OCCN(c3ncccn3)[C@@H]2C1.O=C(O)C(F)(F)F | 105.7 |
| O=C(NC1CC1)[C@@]12CCO[C@@H]1CCN(Cc1ccc3c(c1)OCO3)C2.O=C(O)C(F)(F)F | 117 |
| CCC(=O)N1CCc2[nH]cnc2C12CCN(C(=O)CCS(C)(=O)=O)CC2 | -8.696 |

| Structure (SMILES) | Percent Effect [%] |
| --- | --- |
| COCCN1C(=O)CO[C@H]2CN(Cc3ccccc3Cl)C[C@@H]21 | 128.8 |
| O=C(c1cscn1)N1CCC2(CCN(Cc3nccs3)CC2)CC1 | -43.87 |
| Cc1ccc(C(=O)N2CCCC(CNS(=O)(=O)C(C)C)C2)cc1 (centres undefined) | -19.42 |
| CCN(CC1CCCCO1)C(=O)CCNC(=O)c1ccccc1F (centres undefined) | 0.5335 |
| CCN1CCN(C2CCN(Cc3c(C)noc3C)CC2)C1=O | -0.1089 |
| CC(C)(N)C(=O)N1CCC(c2nccnc2Oc2cccc(F)c2)CC1 | 92.95 |
| CCC(C)NC(=O)c1cc(S(=O)(=O)N2CCCC2)c(C)s1 (centres undefined) | 99.85 |
| CN(Cc1ccc(F)cc1)CC1(O)CCN(C(=O)c2ccccc2)C1 (centres undefined) | -10.29 |
| CCc1[nH]c2c(CNC(=O)C3CCN(C)C3)cc(C)cc2c1C (centres undefined) | -4.959 |
| CC(C)(C)CCNC(=O)c1ccc(Cl)c(NS(C)(=O)=O)c1 | -2.179 |
| NC(=O)c1ccc(-n2ccnc2-c2cccc(O)c2)cc1N1CCCC1 | -15.85 |
| CN(C)CCNC(=O)c1nc2c(o1)CN(c1ncccn1)C2 | -6.07 |
| Cc1nn(C)cc1S(=O)(=O)NCC(c1ccccc1Cl)N1CCCC1 (centres undefined) | 87.53 |
| CSCC1CCN(C(=O)c2ccccc2NCc2cccnc2)C1 (centres undefined) | 46.56 |
| O=C1CC(N(C(=O)CCc2cc(F)ccc2F)C2CC2)C(=O)N1 (centres undefined) | 101 |
| O=C(CN1CCS(=O)(=O)CC1)NCc1cccc(Br)c1 | -5.799 |
| Cc1cccc(N2CCN(CCNC(=O)C(C)n3cncn3)CC2)c1 (centres undefined) | 8.571 |
| CC(c1ccccn1)N(C)Cc1ccc(-n2ccnc2)cc1 (centres undefined) | 100.9 |
| COCCn1ccc2cc(NC(=O)N(C)C(C)CSC)ccc21 (centres undefined) | 13.09 |
| CC(=O)N1N=C(Cc2ccccc2)OC1C(=O)NCC(=O)OC(C)(C)C (centres undefined) | 112 |
| Cc1cc(C)n(CCN2CCN(C(=O)c3ccccc3Br)CC2)n1 | 0.6022 |
| COc1ccccc1CC(C)(C)NC(=O)CC(F)(F)F | -8.852 |
| CC(Cn1cccn1)NC(=O)Nc1nnc(C2CC2)s1 (centres undefined) | -3.463 |
| COc1cccc(CN2CCN(c3ccc4nncn4n3)C(C)C2)c1 (centres undefined) | -8.631 |
| O=C(Nc1cc(F)ccc1OCC1CCCO1)N1CCSCC1 (centres undefined) | 95.33 |
| CC1CN(C)c2ccccc2CN1C(=O)c1ccc[nH]1 (centres undefined) | -9.61 |
| CC(=O)N1CCCN(CCCc2ccccc2)CC1 | -14.81 |
